In assay [1] the target is Lysosomal acid glucosylceramidase (Homo sapiens) (UniProt P04062). Briefly: Glucocerebrosidase-p2 (AID 348; in the data active means potency below about 10 µM; further: potency means the concentration at half of the fitted maximal effect). Particulars: purified GBA, blue fluorogenic substrate, 40 min. The method in brief:
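Normal human glucocerebrosidase (0.2 nM) with blue fluorogenic substrate (80 uM final) in citrate/phosphate pH 5.9 with 10mM sodium taurocholate, 0.01% tween-20; 40 min RT, NaOH/glycine stop; fluorescence Ex 365/Em 440; AC50 from a titration from 0.6 nM upwards.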

The nature of assay [2]: AP1 Signaling Pathway (AID 357; active means well fitted curve in either direction with a large enough effect, not every such curve was filed as active; further: on the % scale 0 is the no-effect control and ±100 the full control effect). As to conditions: ME-180 AP-1-bla reporter, EGF-induced, beta-lactamase ratio, 5 h; at 7.69 µM (top of the series) unless noted. The method in brief: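 Read-out was the 460nm/530nm emission ratio (excitation 405nm) after CCF4 loading for 2.5 hours at room temperature. Cells carried an AP-1-driven beta-lactamase reporter, were stimulated with EC50 EGF plus compound for 5 hours, and AC50 values came from titrations.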

Assay [3] addresses Cytochrome P450 1A2 (Homo sapiens) (UniProt P05177). Kind of assay: p450-cyp1a2 (AID 410; calls by dose curve; further: potency means the concentration at half of the fitted maximal effect;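 on activity change, negative = inhibition: -100% = full effect of reference inhibitor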). Particulars: recombinant CYP1A2, luciferin-ME demethylation, luminescence; series mostly up to 57 µM. The method in brief: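 Luminescent demethylation readout: Luciferin-ME (100uM, equal to Km) turned over by 20nM CYP1A2 for 60 min at room temperature after NADPH regeneration addition, following 10 min compound preincubation. Normalization used 57 uM furafylline as full inhibition.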

A short description of assay [4]: NFAT Signaling Pathway (AID 444; active means well fitted curve in either direction with a large enough effect, not every such curve was filed as active;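 further: carbachol stimulus at about its EC50 of 1 µM final; on the % scale 0 is the no-effect control and ±100 the full control effect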). As to conditions: Jurkat NFAT-bla M1, carbachol, beta-lactamase ratio, 5 h; at 7.69 µM (top of the series) unless noted. In outline:
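Jurkat cells carrying an NFAT-driven β-lactamase reporter and co-transfected muscarinic M1 receptor were treated with compound plus carbachol (1 uM final, an EC50 level) for 5 h at 37 °C. CCF4 loading followed for 1 h at RT; 460/530 nm ratio gave %activity.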

Assay [5] in a line: Stat Signaling Pathway (AID 446; active means well fitted curve in either direction with a large enough effect, not every such curve was filed as active;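 further: ME-180 cervical cancer cells given 40 pM IL-6 alongside compound; SIE-controlled beta-lactamase reporter measured as 460/530 nm FRET emission ratio; on the % scale 0 is the no-effect control and ±100 the full control effect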). As to conditions: ME-180 SIE beta-lactamase reporter, IL-6 stimulated, 5 h; at 7.69 µM (top of the series) unless noted. In outline:
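Overnight-plated ME-180 cells bearing a STAT Inducible Element beta-lactamase reporter; 5 h co-exposure to compound and 40 pM IL-6; values normalized to 300 pM IL-6 and 125 nM JAK inhibitor controls.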

Assay [6] addresses Glucocorticoid receptor (Homo sapiens) (UniProt P04150). Kind of assay: GR-GFP Redistribution (AID 450;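 active means compounds whose dose series gives a full or clear partial fitted curve of increased nuclear translocation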; further: potency means the concentration at half of the fitted maximal effect). Particulars: U2OS GR-GFP nuclear translocation, laser cytometry, 2 h.
For assay [7] the target is unchanged. Briefly: GR-EFC Redistribution (AID 451; calls by dose curve; further: potency means the concentration at half of the fitted maximal effect). As to conditions: CHO-K1 GR-EFC translocation, beta-gal luminescence, 2 h. In outline:
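CHO-K1 cells stably expressing nuclear-localized β-gal enzyme acceptor and GR fused C-terminally to the enzyme donor fragment; ligand-driven nuclear translocation restores β-gal by complementation. Compounds titrated up to 46 uM final, 2 h at 37 °C; luminescence read.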

In assay [8] the target is Mitogen-activated protein kinase 10 (Mus musculus) (UniProt Q61831). Kind of assay: JNK3 AlphaScreen Assay (AID 530; active means well fitted curve in either direction with a large enough effect, not every such curve was filed as active;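 further: kinase came from lysate of stimulated human HepG2 cells; signal reports phosphorylation of biotinylated GST-cJun 1-79 at Ser73 with 10 µM ATP; on the % scale 0 is the no-effect control and ±100 the full control effect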). As to conditions: JNK3 lysate, c-Jun phosphorylation; series mostly up to 57.1 µM. In outline:
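Phosphorylation of biotinylated GST-cJun(1-79) at Ser73 is measured by AlphaScreen proximity luminescence. Enzyme is JNK3 in HepG2 lysates activated with interleukin-1beta and tumor necrosis factor alpha; ATP is 10 uM final.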

Assay [9] deals with 3',5'-cyclic-AMP phosphodiesterase 4B (Homo sapiens) (UniProt Q07343). Kind of assay: qHTS Assay for Inhibitors of PDE-IV (AID 607; active means well fitted activation curve with a large enough effect in the main read-out, with a control signal flat, not every such curve was filed as active; further: % of control where 0% means no effect). Particulars: HEK293 ACTOne CNG channel cells, membrane potential fluorescence; series mostly up to 22.9 µM. The method in brief:
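Live HEK293 cells with a modified cyclic nucleotide-gated (CNG) channel report intracellular cAMP via membrane-potential dye fluorescence (ex 535/em 590 nm). Endogenous PDE-IV was targeted. Compounds were tested at up to 22.9 uM final; RO 20-1724 100 uM served as control.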

In assay [10] the target is Cytochrome P450 3A4 (Homo sapiens) (UniProt P08684). Kind of assay: qHTS Assay for Inhibitors and Substrates of Cytochrome P450 3A4 (AID 884). Further: nearly all actives have a fitted effect of over 50% in size. Further: potency means the concentration at half of the fitted maximal effect. As to conditions: recombinant CYP3A4, Luciferin-PPXE luminescence; series mostly up to 57.1 µM. The method in brief:
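Luminescent readout of luciferin produced by CYP3A4 (20 nM) dealkylation of Luciferin-PPXE, 25 uM (its KM). NADPH-driven reaction ran 60 min at RT after 10 min compound preincubation; data scaled to 57 uM ketoconazole as 100% inhibition.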
For orientation: qHTS replaces the single test concentration by a dilution series.

Assay [11] has the same target. Kind of assay: qHTS Assay for Activators of Cytochrome P450 3A4 (AID 885). Further: nearly all actives have a fitted effect of over 65% in size. Particulars: recombinant CYP3A4, Luciferin-PPXE luminescence, 60 min; series mostly up to 57.1 µM. In outline: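 Using 20nM recombinant human CYP3A4 in potassium phosphate (200mM), substrate Luciferin-PPXE at 25uM, luminescent luciferin detection followed a 60-min RT NADPH reaction; data scaled to 57 uM ketoconazole.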

For assay [12], the target named is Cytochrome P450 2C19 (Homo sapiens) (UniProt P33261). Briefly: qHTS Assay for Inhibitors and Substrates of Cytochrome P450 2C19 (AID 899). Further: potency means the concentration at half of the fitted maximal effect; nearly all actives have a fitted effect of over 60% in size. As to conditions: recombinant CYP2C19, luciferin-H EGE luminescence; series mostly up to 57.1 µM. In outline:
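In 50mM KPO4, the reaction held 5nM enzyme and KM-level (10uM) Luciferin-H EGE; it ran 60 min at 37C after NADPH regeneration and a 10 min compound preincubation. Luminescence values were scaled to 57uM ketoconazole as complete inhibition.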

Assay [13] in a line: qHTS Assay for Lipid Storage Modulators (AID 1519; calls by dose curve). Particulars: Drosophila S3 cells, BODIPY lipid droplet/cell ratio, laser cytometry, cells loaded with oleic acid; for activity change, negative = inhibition: at 57.5 µM (top of the series). The method in brief: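 Cells seeded at 5,000 per well were treated with compounds over a concentration series and loaded with oleic acid (400 uM, as added). Lipid droplet fluorescence (488 nm excitation, 500-530 nm channel) was read by laser-scanning cytometry and normalized to 20 uM Triacsin C.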

Assay [14] has as its target Dual specificity protein kinase CLK4 (Homo sapiens) (UniProt Q9HAZ1). Kind of assay: qHTS Assay for Inhibitors of CDC-like Kinase 4 (ADP-Glo Assay) (AID 1771). Further: nearly all actives have a fitted effect of over 70% in size. Further: potency means the concentration at half of the fitted maximal effect. As to conditions: recombinant CLK4, ADP-Glo luminescence; series mostly up to 80 µM. In outline: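 ADP production was read by ADP-Glo luminescence after residual ATP depletion, following 1 h room-temperature reaction of 25 nM Clk4, 1 uM ATP and 100 uM RS peptide with MgCl2, EGTA, DTT and Triton X-100.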

Assay [15] has the same target. Briefly: qHTS Assay for Inhibitors of CDC-like Kinase 4 (ADP-FP Assay) (AID 1795). Further: nearly all actives have a fitted effect of over 60% in size. Further: potency means the concentration at half of the fitted maximal effect. Particulars: Transcreener ADP fluorescence polarization; series mostly up to 50 µM. The method in brief: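 Inhibition of ADP formation by 6.25 nM Clk4 is measured using 1 uM ATP and 100 uM RS repeat peptide over one hour. Produced ADP displaces a fluorescent tracer from antibody, lowering polarization.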

A short description of assay [16]: Primary qHTS for small molecule stabilizers of the endoplasmic reticulum resident proteome: Secreted ER Calcium Modulated Protein (SERCaMP) assay (AID 1508630). Further: on the % scale 0 is the no-effect control and ±100 the full control effect. As to conditions: SH-SY5Y GLuc-SERCaMP (Gaussia luciferase released on ER calcium loss) secretion, thapsigargin, luminescence; series mostly up to 38.4 µM. The method in brief:
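The SH-SY5Y reporter protocol was run at 3 concentrations up to 38.3 uM (primary) or 11 concentrations (follow-up): 16 h compound, 100 nM thapsigargin for 4 h, then extracellular luciferase luminescence.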

Assay [17] addresses Ubiquitin carboxyl-terminal hydrolase 1 (Homo sapiens) (UniProt O94782). Briefly: Inhibitors of USP1/UAF1: Pilot qHTS (AID 504865).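 Further: rhodamine fluorescence freed from ubiquitin-rhodamine substrate followed over time; top concentration of the series differs between compounds; on the % scale 0 is the no-effect control and ±100 the full control effect; nearly all actives have a fitted effect of over 35% in size.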 As to conditions: purified USP1/UAF1, Ub-rhodamine cleavage fluorescence; series mostly up to 54.9 µM. In outline: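 Kinetic fluorescence assay: 1nM USP1/UAF1, 15 min compound preincubation, then 150nM Ub-Rho; 480/540 nm.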
Assay [18] is described as follows: qHTS Assay for Identification of Small Molecule Agonists for Hypoxia Response Element Signaling Pathway (AID 914; active means well fitted activation curve with a large enough effect in the signal ratio, with a control signal flat, not every such curve was filed as active; the % refers to the signal ratio; further: potency means the concentration at half of the fitted maximal effect; on activation: % of control where 0% means no effect). As to conditions: ME-180 (cervical carcinoma) HRE-bla reporter, beta-lactamase ratio, CoCl2, 17 h; activation: stronger effect = higher value. In outline:
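Compounds in a titration series were added to ME-180 reporter cells alongside an EC50 level of CoCl2. After 17 hours, beta-lactamase activity was read as the 460nm/530nm emission ratio of CCF4, giving AC50 values.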

The mark [19] stands for this setting: measured here: cell count channel max response.
Where [20] appears, read: measured here: lipid channel max response.

Results filed as inconclusive are left out. Active and inactive are the calls of the source. Unless noted, the call rests on the fitted dose curve; in most records, active means well fitted curve in the direction sought with a large enough effect; inconclusive means small, poorly fitted or top-dose-only effect, or another doubt; inactive means no such curve, though single readings can be large; an effect the other way counts as inactive or inconclusive.

Chain of Glucocorticoid receptor (Homo sapiens) (P04150 whole entry, looked up): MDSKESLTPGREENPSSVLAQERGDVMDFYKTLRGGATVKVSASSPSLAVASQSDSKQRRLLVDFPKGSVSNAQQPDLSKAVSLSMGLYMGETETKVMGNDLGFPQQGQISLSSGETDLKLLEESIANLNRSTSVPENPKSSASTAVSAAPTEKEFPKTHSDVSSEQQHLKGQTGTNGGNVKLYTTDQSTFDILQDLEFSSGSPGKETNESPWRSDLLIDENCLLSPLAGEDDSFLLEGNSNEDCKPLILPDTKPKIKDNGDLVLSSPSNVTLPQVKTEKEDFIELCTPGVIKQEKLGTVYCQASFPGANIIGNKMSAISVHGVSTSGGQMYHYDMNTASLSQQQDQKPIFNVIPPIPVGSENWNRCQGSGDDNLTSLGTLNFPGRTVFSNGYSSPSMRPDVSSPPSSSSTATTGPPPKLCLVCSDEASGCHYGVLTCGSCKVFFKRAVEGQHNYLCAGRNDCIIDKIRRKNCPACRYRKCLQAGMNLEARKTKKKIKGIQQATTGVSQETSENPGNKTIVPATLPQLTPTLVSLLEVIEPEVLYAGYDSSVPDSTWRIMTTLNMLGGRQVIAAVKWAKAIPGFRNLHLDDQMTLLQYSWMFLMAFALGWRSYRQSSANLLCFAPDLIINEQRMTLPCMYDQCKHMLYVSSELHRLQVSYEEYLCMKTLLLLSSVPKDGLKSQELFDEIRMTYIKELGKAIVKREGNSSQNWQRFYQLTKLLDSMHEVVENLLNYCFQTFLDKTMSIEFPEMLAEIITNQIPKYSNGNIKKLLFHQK
Chain of Lysosomal acid glucosylceramidase (Homo sapiens) (P04062 whole entry, looked up): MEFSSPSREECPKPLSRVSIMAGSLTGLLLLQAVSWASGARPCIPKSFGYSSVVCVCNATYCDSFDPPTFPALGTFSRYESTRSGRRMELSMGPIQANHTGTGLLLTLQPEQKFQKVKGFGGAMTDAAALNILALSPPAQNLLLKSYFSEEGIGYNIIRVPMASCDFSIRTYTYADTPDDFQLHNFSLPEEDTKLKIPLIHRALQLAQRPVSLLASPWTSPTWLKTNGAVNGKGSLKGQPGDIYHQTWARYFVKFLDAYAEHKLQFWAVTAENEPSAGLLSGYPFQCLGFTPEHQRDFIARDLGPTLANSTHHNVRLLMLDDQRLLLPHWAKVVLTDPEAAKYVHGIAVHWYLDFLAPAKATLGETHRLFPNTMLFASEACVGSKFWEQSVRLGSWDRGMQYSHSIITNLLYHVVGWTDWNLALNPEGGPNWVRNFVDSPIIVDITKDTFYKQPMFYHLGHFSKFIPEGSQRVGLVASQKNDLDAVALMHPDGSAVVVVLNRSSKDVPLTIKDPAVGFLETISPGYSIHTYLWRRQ
Chain of Ubiquitin carboxyl-terminal hydrolase 1 (Homo sapiens) (O94782 whole entry, looked up): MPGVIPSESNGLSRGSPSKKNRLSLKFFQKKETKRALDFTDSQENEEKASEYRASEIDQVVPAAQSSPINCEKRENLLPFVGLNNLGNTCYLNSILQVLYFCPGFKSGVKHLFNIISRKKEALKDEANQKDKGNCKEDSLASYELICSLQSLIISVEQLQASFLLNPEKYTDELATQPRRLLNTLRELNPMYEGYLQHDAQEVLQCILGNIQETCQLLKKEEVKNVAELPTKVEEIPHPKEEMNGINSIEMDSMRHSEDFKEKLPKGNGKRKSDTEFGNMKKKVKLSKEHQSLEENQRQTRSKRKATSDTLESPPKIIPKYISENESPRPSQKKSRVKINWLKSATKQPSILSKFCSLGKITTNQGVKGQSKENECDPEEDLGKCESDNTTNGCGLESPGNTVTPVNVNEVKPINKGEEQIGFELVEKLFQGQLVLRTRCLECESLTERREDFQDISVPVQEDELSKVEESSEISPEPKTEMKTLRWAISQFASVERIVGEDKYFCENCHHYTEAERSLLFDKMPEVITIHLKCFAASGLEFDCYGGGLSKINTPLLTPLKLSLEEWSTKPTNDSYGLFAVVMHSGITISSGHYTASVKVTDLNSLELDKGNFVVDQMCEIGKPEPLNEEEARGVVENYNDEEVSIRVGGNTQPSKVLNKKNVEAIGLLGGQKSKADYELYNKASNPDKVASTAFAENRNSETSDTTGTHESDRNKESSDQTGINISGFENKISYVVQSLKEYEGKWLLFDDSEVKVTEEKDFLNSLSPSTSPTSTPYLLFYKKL
Chain of Cytochrome P450 1A2 (Homo sapiens) (P05177 whole entry, looked up): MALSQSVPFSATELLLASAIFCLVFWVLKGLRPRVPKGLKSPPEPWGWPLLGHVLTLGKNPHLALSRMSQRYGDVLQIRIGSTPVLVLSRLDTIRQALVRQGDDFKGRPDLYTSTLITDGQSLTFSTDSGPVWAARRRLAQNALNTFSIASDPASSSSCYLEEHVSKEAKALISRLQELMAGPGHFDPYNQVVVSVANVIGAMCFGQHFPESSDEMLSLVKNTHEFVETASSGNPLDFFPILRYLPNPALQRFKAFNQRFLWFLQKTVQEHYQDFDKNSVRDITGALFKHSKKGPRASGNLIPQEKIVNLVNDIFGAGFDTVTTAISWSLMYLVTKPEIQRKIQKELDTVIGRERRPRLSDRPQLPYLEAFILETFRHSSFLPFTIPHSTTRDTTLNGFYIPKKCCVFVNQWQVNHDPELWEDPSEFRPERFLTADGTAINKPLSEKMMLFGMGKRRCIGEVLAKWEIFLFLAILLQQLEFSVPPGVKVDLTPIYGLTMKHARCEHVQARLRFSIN
Chain of Cytochrome P450 3A4 (Homo sapiens) (P08684 whole entry, looked up): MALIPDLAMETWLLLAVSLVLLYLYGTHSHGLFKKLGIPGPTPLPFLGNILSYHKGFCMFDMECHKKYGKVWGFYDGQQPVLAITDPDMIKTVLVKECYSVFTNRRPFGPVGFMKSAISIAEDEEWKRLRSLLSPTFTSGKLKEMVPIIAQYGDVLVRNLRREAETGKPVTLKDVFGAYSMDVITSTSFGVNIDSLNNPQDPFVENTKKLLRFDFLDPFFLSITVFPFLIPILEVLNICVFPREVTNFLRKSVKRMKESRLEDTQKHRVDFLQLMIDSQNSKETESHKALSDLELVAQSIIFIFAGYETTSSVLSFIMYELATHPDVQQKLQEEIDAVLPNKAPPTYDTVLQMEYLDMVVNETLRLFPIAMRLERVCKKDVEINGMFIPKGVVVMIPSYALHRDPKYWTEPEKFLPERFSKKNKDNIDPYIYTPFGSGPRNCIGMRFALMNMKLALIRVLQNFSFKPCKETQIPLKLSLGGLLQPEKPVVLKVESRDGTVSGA
Chain of Dual specificity protein kinase CLK4 (Homo sapiens) (Q9HAZ1 whole entry, looked up): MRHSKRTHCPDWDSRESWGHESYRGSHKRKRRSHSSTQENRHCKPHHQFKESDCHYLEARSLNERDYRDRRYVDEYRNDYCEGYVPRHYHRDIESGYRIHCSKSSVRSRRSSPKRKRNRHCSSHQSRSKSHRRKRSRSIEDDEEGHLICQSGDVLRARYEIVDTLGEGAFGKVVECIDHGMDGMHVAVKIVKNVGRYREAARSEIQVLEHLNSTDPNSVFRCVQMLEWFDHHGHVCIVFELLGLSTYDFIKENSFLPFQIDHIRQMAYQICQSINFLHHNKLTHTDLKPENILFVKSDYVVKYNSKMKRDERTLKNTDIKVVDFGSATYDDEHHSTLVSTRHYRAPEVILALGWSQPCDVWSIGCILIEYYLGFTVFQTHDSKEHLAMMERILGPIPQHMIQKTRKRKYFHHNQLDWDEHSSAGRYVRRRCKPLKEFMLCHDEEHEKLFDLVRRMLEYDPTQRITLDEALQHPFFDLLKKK
Chain of 3',5'-cyclic-AMP phosphodiesterase 4B (Homo sapiens) (Q07343 whole entry, looked up): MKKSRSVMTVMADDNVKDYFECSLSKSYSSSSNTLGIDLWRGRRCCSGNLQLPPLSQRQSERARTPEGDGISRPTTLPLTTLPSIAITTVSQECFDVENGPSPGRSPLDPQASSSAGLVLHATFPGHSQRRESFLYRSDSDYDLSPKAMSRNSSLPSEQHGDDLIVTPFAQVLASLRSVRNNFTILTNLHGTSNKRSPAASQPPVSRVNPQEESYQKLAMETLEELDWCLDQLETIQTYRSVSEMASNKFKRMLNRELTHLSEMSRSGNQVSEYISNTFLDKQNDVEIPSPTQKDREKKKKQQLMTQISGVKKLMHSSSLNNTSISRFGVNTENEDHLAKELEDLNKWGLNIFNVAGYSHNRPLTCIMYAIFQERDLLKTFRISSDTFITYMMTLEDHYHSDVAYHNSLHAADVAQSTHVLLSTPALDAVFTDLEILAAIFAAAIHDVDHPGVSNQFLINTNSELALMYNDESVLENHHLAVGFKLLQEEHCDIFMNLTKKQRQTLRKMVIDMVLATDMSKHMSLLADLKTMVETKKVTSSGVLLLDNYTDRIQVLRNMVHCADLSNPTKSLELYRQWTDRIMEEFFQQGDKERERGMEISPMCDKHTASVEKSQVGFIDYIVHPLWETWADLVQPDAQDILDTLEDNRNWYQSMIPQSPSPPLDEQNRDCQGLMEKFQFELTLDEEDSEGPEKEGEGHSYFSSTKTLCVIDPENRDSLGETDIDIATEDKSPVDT
Chain of Cytochrome P450 2C19 (Homo sapiens) (P33261 whole entry, looked up): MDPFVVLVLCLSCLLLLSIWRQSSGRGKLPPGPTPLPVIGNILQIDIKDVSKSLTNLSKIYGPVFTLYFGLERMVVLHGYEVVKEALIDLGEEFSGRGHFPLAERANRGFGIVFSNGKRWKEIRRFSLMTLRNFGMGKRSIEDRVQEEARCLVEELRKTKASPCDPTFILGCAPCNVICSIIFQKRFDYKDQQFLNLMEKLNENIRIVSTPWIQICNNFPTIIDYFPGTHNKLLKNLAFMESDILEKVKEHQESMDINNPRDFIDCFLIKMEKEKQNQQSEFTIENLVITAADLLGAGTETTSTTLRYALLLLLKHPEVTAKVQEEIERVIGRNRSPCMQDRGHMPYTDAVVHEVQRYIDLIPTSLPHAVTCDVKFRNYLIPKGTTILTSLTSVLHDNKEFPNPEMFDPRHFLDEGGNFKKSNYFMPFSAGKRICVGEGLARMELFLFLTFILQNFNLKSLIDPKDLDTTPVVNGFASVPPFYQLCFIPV

With `Cc1noc(C)c1-c1cncnc1N(C)Cc1ccco1`, the Potency in assay [1] was > 11.4 µM (inactive); in assay [6], > 46 µM (inactive); in assay [7], > 46 µM (inactive); in assay [10], 3.16 µM (active); in assay [12] it was 2.51 µM (active). Moreover, the activity change, negative = inhibition is 1.41% (inactive) in assay [2], -7.22% (inactive) in assay [4] and 4.24% (inactive) in assay [13]. The Potency entry in assay [3], in [9], in assay [11], in [14], in [15] and in assay [16] was “inactive” in each case. For the same compound, the activity, negative = inhibition in assay [5] is -0.77% (inactive). For the same compound, the call in assay [8] was inactive. For the same compound, the results for the max response in assay [13] (setting [19]) and in [13] (setting [20]) were 11.5% and 13.2%, respectively.
Consider `Cc1noc(C)c1-c1cncnc1NCc1cccnc1`, for which the Potency in assay [1] was > 11.4 µM (inactive); in assay [6], > 46 µM (inactive); in assay [7], > 46 µM (inactive); in [10] it was 3.16 µM (active). Besides, the values for the activity change, negative = inhibition in [2], in [4] and in assay [13] were 1.35% (inactive), 4.9% (inactive) and 2.36% (inactive), respectively. The activity, negative = inhibition in assay [5] is 14.8% (inactive). Also, in [8], the call was inactive. Further, the Potency result in [9], in [11], in assay [14], in assay [15], in [17] and in [16] was “inactive” in each case. The max response in assay [13] (setting [19]) stood at 4.31%; in assay [13] (setting [20]), 5.44%.
With `CCNc1ncc2nc(-c3cn(C)c4ccccc34)c(=O)n(-c3ccc(OC)cc3)c2n1`, the Potency was > 11.4 µM (inactive) in [1], > 9.22 µM (inactive) in [6] and > 46 µM (inactive) in [7]. Moreover, the values for the activity change, negative = inhibition in [2], in assay [4] and in assay [13] were -24.5% (inactive), -8.46% (inactive) and 5.38% (inactive), respectively. In addition, the activity, negative = inhibition in assay [5] is -5.46% (inactive). The outcome in [8] was inactive. Further, the activation in assay [18] is -6.54% (inactive). The max response in assay [13] (setting [19]) worked out at 20.6%; in [13] (setting [20]) it was 23%. In addition, the Potency entry in assay [14], in assay [15], in assay [17] and in assay [16] was “inactive” each time.
As to `Fc1ccc(Nc2ccnc(-c3ccoc3)n2)cc1`, the Potency was > 11.4 µM (inactive) in assay [1]; 1 µM (active) in assay [3]; > 46 µM (inactive) in assay [6]; > 46 µM (inactive) in assay [7]; 7.94 µM (active) in [10]. Further, the activity change, negative = inhibition in assay [2] is -6.54% (inactive); in assay [4], 6.01% (inactive); in [13], 8.99% (inactive). Further, the activity, negative = inhibition in [5] is 8.8% (inactive). Moreover, the call in assay [8] was inactive. Also, the Potency entry in assay [9], in [11], in assay [14], in assay [17] and in assay [16] was “inactive” throughout. Also, the figures for the max response in assay [13] (setting [19]) and in assay [13] (setting [20]) were 9.29% and 17.6%, respectively.
`Cn1c(=O)c(-c2ccc(Cl)cc2)nc2cnc(N3CCOCC3)nc21`: the Potency in assay [1] was > 11.4 µM (inactive); in assay [3], 2.51 µM (active); in assay [6] it was > 9.22 µM (inactive); in [7], > 46 µM (inactive); in assay [18], 2.51 µM (active). The activity change, negative = inhibition in assay [4] was 26.9% (inactive); in assay [13], 6.96% (inactive). Further, the outcome in assay [8] was inactive. Also, the Potency entry in [9], in [10], in [14], in assay [15], in assay [17] and in [16] was “inactive” in each case. Besides, the results for the max response in assay [13] (setting [19]) and in assay [13] (setting [20]) were 10.9% and 17.6%, respectively.
As to `CN(C)c1ncnc2ccc(-c3cccnc3)cc12`, the Potency is > 11.4 µM (inactive) in [1]; 0.2 µM (active) in assay [3]; > 46 µM (inactive) in [6]; > 46 µM (inactive) in assay [7]; 7.08 µM (active) in assay [14]; 12.6 µM (active) in assay [15]. Moreover, the activity change, negative = inhibition in assay [2] was -15% (inactive); in assay [13] it was 3.37% (inactive). Besides, the activity, negative = inhibition in assay [5] was 9.76% (inactive). For the same compound, in assay [8], the call was inactive. The Potency entry in assay [9], in assay [11], in assay [17] and in assay [16] was “inactive” in each case. The max response in assay [13] (setting [19]) stood at 4.52%; in assay [13] (setting [20]), 7.15%.

The values are drawn from PubChem BioAssay (NCATS).
